# PubChem BioAssay (Tox21)
# Inconclusive results are not listed. Where a call stands in place of a potency, no number is given. Active and inactive are the calls of the source. Unless noted, calls come from the whole dose curve; as a rule, active = well fitted cell-killing curve with a large enough effect in the repeat runs; inconclusive = weak or mixed curves, or effect the other way; inactive = no such curve, though single readings can be large or run the other way.
# Experiment: qHTS assay for small molecule activators of the heat shock response signaling pathway - cell viability counter screen (AID 743209); note: nearly all actives have a fitted effect of over 50% in size; note: potency is the fitted concentration of half-maximal effect
# Conditions: HSE-bla HeLa viability, CellTiter-Glo luminescence, 5 h; series mostly up to 62.6 µM
# Summary of the method: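 Readout: CellTiter-Glo luminescence, 30 min at room temperature. System: HSE-bla HeLa cells, 1500/well, plated overnight. Treatment: compounds in DMSO, 5 h at 37 C.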
row,SMILES,Potency
1,CCCC1CCC(=O)CC1,inactive
2,O=C(Nc1ccc2c(O)c(N=Nc3ccc(N=Nc4ccc(S(=O)(=O)O)cc4)cc3)c(S(=O)(=O)O)cc2c1)c1ccccc1,inactive
3,OC1CCCc2ccccc21 (stereo not drawn),inactive
4,O=[N+]([O-])c1ccc(F)c(Cl)c1,inactive
5,O=C(/C=C/c1ccccc1)OC/C=C/c1ccccc1,inactive
6,CCN(CCN)c1cccc(C)c1,inactive
7,CCC(C)n1ncn(-c2ccc(N3CCN(c4ccc(OC[C@H]5CO[C@](Cn6cncn6)(c6ccc(Cl)cc6Cl)O5)cc4)CC3)cc2)c1=O (stereo partly drawn),inactive
8,CCCCC/C=C\C/C=C\CCCCCCCC(=O)O,42.9 µM (active)
9,CCc1cccc(CC)c1NC(=O)CN(CC(=O)O)CC(=O)O,inactive
10,COc1cc(S(=O)(=O)O)c(C)cc1N=Nc1c(O)ccc2cc(S(=O)(=O)O)ccc12,inactive
11,OC[C@H]1O[C@H](O[C@H]2O[C@H](CO)[C@@H](O)[C@H](O)[C@H]2O)[C@H](O)[C@@H](O)[C@@H]1O,inactive

# Experiment: qHTS assay for small molecule activators of the heat shock response signaling pathway (AID 743210; active = well fitted activation curve with a large enough effect in the signal ratio in the repeat runs, with a control signal flat, not every such curve was filed as active; the % refers to the signal ratio;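 note: HeLa cells with beta-lactamase reporter driven by heat shock elements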)
# Conditions: HeLa HSE-bla reporter, beta-lactamase ratio, 5 h; series mostly up to 62.6 µM
# Summary of the method: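 HeLa HSE-bla cells, overnight plating; cpd in DMSO 5 h, 37 C; LiveBLAzer B/G FRET substrate 2.5 h RT; fluorescence intensity read.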
row,SMILES,Potency
1,Cc1cc(C(C)(C)C)cc(C)c1CC1=NCCN1,inactive
2,CC(C)OC(=O)C(O)(CC(=O)O)CC(=O)O,inactive
3,C[C@@H](O)[C@H](N)C(=O)O,inactive
4,OC/C=C/CO,inactive
5,C1CCC(SSC2CCCCC2)CC1,inactive
6,C=Cc1ccccc1C=C,inactive
7,CN(C)Cc1ccccc1O,inactive
8,O=[N+]([O-])c1ccc(O)cc1C(F)(F)F,inactive
9,O=C(O)[C@H](O)[C@@H](O)[C@H](O[C@@H]1O[C@H](CO)[C@H](O)[C@H](O)[C@H]1O)[C@H](O)CO,inactive
10,CC(C)(c1cc(Br)c(OCC(Br)CBr)c(Br)c1)c1cc(Br)c(OCC(Br)CBr)c(Br)c1 (stereo not drawn),inactive
11,O=C(O)c1cccc(C(F)(F)F)c1,inactive
12,CCCCCCOC(=O)C(C)CC (stereo not drawn),inactive
13,Clc1ccnc(Cl)n1,inactive
14,CN1CCCCC1CCN1c2ccccc2Sc2ccc(S(C)=O)cc21 (stereo not drawn),inactive
15,Cc1ccc(-c2ccccc2)cc1,inactive
16,C=C(C)c1cccc(C(=C)C)c1,inactive
17,O=C1CCc2cc(OCCCCc3nnnn3C3CCCCC3)ccc2N1,inactive
18,CCCC1CCC(=O)CC1,inactive
19,O=C(Nc1ccc2c(O)c(N=Nc3ccc(N=Nc4ccc(S(=O)(=O)O)cc4)cc3)c(S(=O)(=O)O)cc2c1)c1ccccc1,inactive
20,OC1CCCc2ccccc21 (stereo not drawn),inactive
21,O=C(/C=C/c1ccccc1)OC/C=C/c1ccccc1,inactive
22,COc1cc(S(=O)(=O)O)c(C)cc1N=Nc1c(O)ccc2cc(S(=O)(=O)O)ccc12,inactive
